Results: PMC11062922 (Nature Chemical Biology, 2023)
Read-outs that look alike come from different tables or passages of the source.

Tests used:
TNIK = conditions: read-out: apparent Kd, n = 1
ULK3 = conditions: read-out: apparent Kd, n = 1

## Lestaurtinib
TNIK; compound concentrations:100 nM and 1000 nM (sheet 'Lestaurtinib' of Supplementary Table 1),run:Lestaurtinib_02795_R2,Plate:MR022
  potency estimated from few doses: 0.154 µM
TNIK; compound concentrations:100 nM and 1000 nM (sheet 'Lestaurtinib' of Supplementary Table 1),run:Lestaurtinib_02795_R3,Plate:MR022
  potency estimated from few doses: 0.504 µM
TNIK; compound concentrations:100 nM and 1000 nM (sheet 'Lestaurtinib' of Supplementary Table 1),run:Lestaurtinib_02802_R1,Plate:MR029
  potency estimated from few doses: 0.121 µM
TNIK; compound concentrations:100 nM and 1000 nM (sheet 'Lestaurtinib' of Supplementary Table 1),run:Lestaurtinib_02802_R2,Plate:MR029
  potency estimated from few doses: 0.141 µM
TNIK; compound concentrations:100 nM and 1000 nM (sheet 'Lestaurtinib' of Supplementary Table 1),run:Lestaurtinib_02896_R1,Plate:MR030
  potency estimated from few doses: 0.444 µM
TNIK; compound concentrations:100 nM and 1000 nM (sheet 'Lestaurtinib' of Supplementary Table 1),run:Lestaurtinib_02896_R2,Plate:MR030
  potency estimated from few doses: 0.356 µM
TNIK; compound concentrations:100 nM and 1000 nM (sheet 'Lestaurtinib' of Supplementary Table 1),run:Lestaurtinib_02896_R3,Plate:MR030
  potency estimated from few doses: 0.484 µM
TNIK; compound concentrations:100 nM and 1000 nM (sheet 'Lestaurtinib' of Supplementary Table 1),run:Lestaurtinib_03172_R2,Plate:MR031
  potency estimated from few doses: 0.157 µM
TNIK; compound concentrations:100 nM and 1000 nM (sheet 'Lestaurtinib' of Supplementary Table 1),run:Lestaurtinib_03172_R3,Plate:MR031
  potency estimated from few doses: 0.561 µM
TNIK; compound concentrations:100 nM and 1000 nM (sheet 'Lestaurtinib' of Supplementary Table 1),run:Lestaurtinib_03252_R1,Plate:MR032
  potency estimated from few doses: 0.143 µM
TNIK; compound concentrations:100 nM and 1000 nM (sheet 'Lestaurtinib' of Supplementary Table 1),run:Lestaurtinib_03260_R1,Plate:MR033
  potency estimated from few doses: 0.428 µM
TNIK; compound concentrations:100 nM and 1000 nM (sheet 'Lestaurtinib' of Supplementary Table 1),run:Lestaurtinib_03260_R2,Plate:MR033
  potency estimated from few doses: 0.808 µM
TNIK; compound concentrations:100 nM and 1000 nM (sheet 'Lestaurtinib' of Supplementary Table 1),run:Lestaurtinib_03260_R3,Plate:MR033
  potency estimated from few doses: 0.717 µM
ULK3; compound concentrations:100 nM and 1000 nM (sheet 'Lestaurtinib' of Supplementary Table 1),run:Lestaurtinib_02339_R1,Plate:MR001
  potency estimated from few doses: 0.27 µM
ULK3; compound concentrations:100 nM and 1000 nM (sheet 'Lestaurtinib' of Supplementary Table 1),run:Lestaurtinib_02339_R3,Plate:MR001
  potency estimated from few doses: 0.265 µM
ULK3; compound concentrations:100 nM and 1000 nM (sheet 'Lestaurtinib' of Supplementary Table 1),run:Lestaurtinib_02364_R1,Plate:MR002
  potency estimated from few doses: 0.301 µM
ULK3; compound concentrations:100 nM and 1000 nM (sheet 'Lestaurtinib' of Supplementary Table 1),run:Lestaurtinib_02364_R2,Plate:MR002
  potency estimated from few doses: 0.295 µM
ULK3; compound concentrations:100 nM and 1000 nM (sheet 'Lestaurtinib' of Supplementary Table 1),run:Lestaurtinib_02367_R1,Plate:MR003
  potency estimated from few doses: 0.146 µM
ULK3; compound concentrations:100 nM and 1000 nM (sheet 'Lestaurtinib' of Supplementary Table 1),run:Lestaurtinib_02367_R2,Plate:MR003
  potency estimated from few doses: 0.218 µM
ULK3; compound concentrations:100 nM and 1000 nM (sheet 'Lestaurtinib' of Supplementary Table 1),run:Lestaurtinib_02367_R3,Plate:MR003
  potency estimated from few doses: 0.228 µM
ULK3; compound concentrations:100 nM and 1000 nM (sheet 'Lestaurtinib' of Supplementary Table 1),run:Lestaurtinib_02381_R1,Plate:MR004
  potency estimated from few doses: 0.154 µM
ULK3; compound concentrations:100 nM and 1000 nM (sheet 'Lestaurtinib' of Supplementary Table 1),run:Lestaurtinib_02407_R1,Plate:MR005
  potency estimated from few doses: 0.137 µM
ULK3; compound concentrations:100 nM and 1000 nM (sheet 'Lestaurtinib' of Supplementary Table 1),run:Lestaurtinib_02422_R1,Plate:MR006
  potency estimated from few doses: 0.113 µM
ULK3; compound concentrations:100 nM and 1000 nM (sheet 'Lestaurtinib' of Supplementary Table 1),run:Lestaurtinib_02422_R2,Plate:MR006
  potency estimated from few doses: 0.0605 µM
ULK3; compound concentrations:100 nM and 1000 nM (sheet 'Lestaurtinib' of Supplementary Table 1),run:Lestaurtinib_02422_R3,Plate:MR006
  potency estimated from few doses: 0.134 µM
ULK3; compound concentrations:100 nM and 1000 nM (sheet 'Lestaurtinib' of Supplementary Table 1),run:Lestaurtinib_02437_R1,Plate:MR007
  potency estimated from few doses: 0.239 µM
ULK3; compound concentrations:100 nM and 1000 nM (sheet 'Lestaurtinib' of Supplementary Table 1),run:Lestaurtinib_02437_R2,Plate:MR007
  potency estimated from few doses: 0.253 µM
ULK3; compound concentrations:100 nM and 1000 nM (sheet 'Lestaurtinib' of Supplementary Table 1),run:Lestaurtinib_02437_R3,Plate:MR007
  potency estimated from few doses: 0.0225 µM
ULK3; compound concentrations:100 nM and 1000 nM (sheet 'Lestaurtinib' of Supplementary Table 1),run:Lestaurtinib_02438_R2,Plate:MR008
  potency estimated from few doses: 0.236 µM
ULK3; compound concentrations:100 nM and 1000 nM (sheet 'Lestaurtinib' of Supplementary Table 1),run:Lestaurtinib_02438_R3,Plate:MR008
  potency estimated from few doses: 0.286 µM
ULK3; compound concentrations:100 nM and 1000 nM (sheet 'Lestaurtinib' of Supplementary Table 1),run:Lestaurtinib_02443_R1,Plate:MR009
  potency estimated from few doses: 0.231 µM
ULK3; compound concentrations:100 nM and 1000 nM (sheet 'Lestaurtinib' of Supplementary Table 1),run:Lestaurtinib_02443_R2,Plate:MR009
  potency estimated from few doses: 0.239 µM
ULK3; compound concentrations:100 nM and 1000 nM (sheet 'Lestaurtinib' of Supplementary Table 1),run:Lestaurtinib_02443_R3,Plate:MR009
  potency estimated from few doses: 0.196 µM
ULK3; compound concentrations:100 nM and 1000 nM (sheet 'Lestaurtinib' of Supplementary Table 1),run:Lestaurtinib_02473_R1,Plate:MR010
  potency estimated from few doses: 0.232 µM
ULK3; compound concentrations:100 nM and 1000 nM (sheet 'Lestaurtinib' of Supplementary Table 1),run:Lestaurtinib_02473_R2,Plate:MR010
  potency estimated from few doses: 0.253 µM
ULK3; compound concentrations:100 nM and 1000 nM (sheet 'Lestaurtinib' of Supplementary Table 1),run:Lestaurtinib_02482_R1,Plate:MR011
  potency estimated from few doses: 0.24 µM
